Screening results (PubChem BioAssay)
Tau fluor cs = counter-screen for tau fibril formation inhibitors; tau K18 P301L Alexa594 fluorescence, heparin fibrillization; Potency, µM (doses to about 57.7 µM), without a hit: at the highest dose activity change, negative = decrease; hit rate 0.93% among 280,000; AID 1463; further: potency means the concentration at half of the fitted maximal effect; nearly all actives have a fitted effect of over 55% in size
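Human K18 P301L tau (15 uM unlabeled plus 0.24 uM Alexa 594-labeled, final) in 100 mM sodium acetate pH 7 was mixed with compound and 20 uM heparin and incubated 6 hr at 37 C.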
PNC assembly inh = perinucleolar compartment assembly inhibition | PC3M PTB-GFP, PNC prevalence imaging, 16 h; hits give low values | activity change (PNC), negative = inhibition, % at 10 µM | hit rate 3.1% among 140,000 | AID 2417;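 active means readout at or below -70, meaning at least 70% loss of cells showing the perinucleolar compartment, a nuclear body marking cancer cells; inconclusive means readout between -30 and a set limit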;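 further: plate controls were DMSO wells for no effect and camptothecin positive control wells for full effect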
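PC3M cells stably expressing PTB-GFP, 750–1000 cells/well, treated 16 h at 37 °C with compound (23 nl of library stock), in duplicate. After paraformaldehyde fixation and Hoechst stain, imaged at 20x; PNC prevalence scored by image analysis.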
TRb-SRC2 inh = disrupts binding of human TR beta to SRC2; P10828; TRbeta-SRC2 peptide binding, fluorescence polarization; receptor liganded with 1 µM T3; Potency, µM (highest dose often 106 µM), without a hit: at the highest dose activity change, negative = inhibition, hits mostly inhibitors; hit rate 0.065% among 280,000;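 further: potency means the concentration at half of the fitted maximal effect; plate controls were bound peptide for no effect and peptide without receptor for full effect; nearly all actives have a fitted effect of over 50% in size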
Target sequence (P10828 whole entry, looked up): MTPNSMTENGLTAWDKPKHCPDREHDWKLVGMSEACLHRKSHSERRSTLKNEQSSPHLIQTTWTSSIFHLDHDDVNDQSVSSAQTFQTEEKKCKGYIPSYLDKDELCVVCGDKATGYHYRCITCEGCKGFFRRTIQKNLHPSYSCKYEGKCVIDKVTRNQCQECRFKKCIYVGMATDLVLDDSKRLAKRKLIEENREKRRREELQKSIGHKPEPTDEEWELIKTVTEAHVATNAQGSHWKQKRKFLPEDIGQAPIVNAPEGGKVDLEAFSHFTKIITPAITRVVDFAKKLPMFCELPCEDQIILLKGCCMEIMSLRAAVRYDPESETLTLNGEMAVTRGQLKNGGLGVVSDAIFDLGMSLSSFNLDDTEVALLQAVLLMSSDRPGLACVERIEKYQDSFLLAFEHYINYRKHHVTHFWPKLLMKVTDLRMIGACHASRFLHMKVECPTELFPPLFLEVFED
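Assay buffer: 20 mM Tris-HCl, 100 mM NaCl, 10% glycerol, 1 mM EDTA, 0.01% NP-40, 1 mM DTT, 1 uM T3, 5% DMSO; TRb LBD 0.6 uM, Texas Red SRC2 20 nM; FP after 5 hr.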
Tau fibril ThT = inhibitors of human tau fibril formation, thioflavin T binding | recombinant tau K18 P301L (four-repeat tau fragment), heparin-induced fibrillization, ThT fluorescence | P10636 | hit rate 2.1% among 270,000 | Potency, µM (series often up to 57.4 µM), without a hit: at the highest dose activity, negative = inhibition, actives largely listed as inhibitors; further: potency means the concentration at half of the fitted maximal effect; nearly all actives have a fitted effect of over 55% in size
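Heparin-induced fibrillization of the P301L-mutant K18 repeat-domain fragment of human tau was followed by ThT binding in quantitative high-throughput format.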
TR SRC2 fluor cs = Texas Red fluorescence interference in TRb-SRC2 counter-screen; AID 1479; hit rate 0.29% among 280,000; TRb/SRC2 Texas Red total fluorescence interference; Potency, µM (series often up to 106 µM), for inactives: top-dose fluorescence change, negative = quenching; active means well fitted curve in either direction with a large enough effect; inconclusive means small, poorly fitted or top-dose-only effect; further: potency means the concentration at half of the fitted maximal effect
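Flags fluorescent or light-absorbing compounds by total fluorescence, S + 2P, at 555 nm excitation and 632 nm emission. Mixture: 20 nM Texas Red SRC2 peptide, 0.6 uM human TRb LBD, 1 uM T3, 5% DMSO; compound exposure 5 h at ambient temperature.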
Tau FP inhib = blocks human tau fibril formation measured by polarization; hit rate 0.39% among 280,000; Potency, µM (top dose mostly 57.7 µM), without a hit: top-dose activity, negative = inhibition, most hits filed as inhibitors; P10636; AID 1468; K18 P301L tau heparin fibrillization, Alexa594 FP, 6 h; further: potency means the concentration at half of the fitted maximal effect; nearly all actives have a fitted effect of over 55% in size
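Steps: dispense K18 P301L tau (15 uM plus 0.24 uM Alexa 594 tracer, final) in pH 7 sodium acetate; add compound; add heparin (20 uM final); incubate 6 hr, 37 C; add ThT (30 uM final); after 1 hr ambient, read FP.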
Starred values were filed as active, the others as inactive; ? = inconclusive; . = not tested or not shown; [ ] = another dose, or the depositor's remark. This is a sample that favours compounds with a hit; in the whole collection about 4.6% have one here. Unless noted, the call rests on the fitted dose curve; in most records, active means well fitted curve in the direction sought with a large enough effect; inconclusive means small, poorly fitted or top-dose-only effect, or another doubt; inactive means no such curve, though single readings can be large; an effect the other way counts as inactive or inconclusive. Unless noted, on the % scale 0 is the no-effect control and ±100 the full control effect.

SMILES	Tau fluor cs	PNC assembly inh	TRb-SRC2 inh	Tau fibril ThT	TR SRC2 fluor cs	Tau FP inhib
CCn1c2ccccc2c2cc(NC(=O)COC(=O)c3cc(S(N)(=O)=O)c(Cl)cc3Cl)ccc21	8.9µM*[quencher]	.	-1%	?	-4%	6%
Cc1nn(Cc2ccccc2Cl)c(C)c1C(=O)Nc1nnc(C2CC2)s1	-11%	-97*	-8%	-16%	-5%	3%
O=C(NNC(=O)c1cc(OCC(F)(F)F)ccc1OCC(F)(F)F)c1cccc(C(F)(F)F)c1	-18%	-84*	-5%	-14%	-2%	?
CCOC(=O)c1ccc(NC(=S)Nc2cccc(C)n2)cc1	-5%	-85*	-3%	-8%	-1%	-6%
O=C(c1ccncc1)c1ccc(NC(=O)c2cccs2)cc1	-17%	.	2%	-6%	-4%	-6%
Cc1cccc(OCCCC(=O)Nc2ccc(N3CCCCC3)cc2)c1C	-15%	18	-4%	-20%	2%	-4%
C=CCNc1nc(-c2cccs2)c(CC(=O)O)s1	-24%	.	0%	-16%	0%	-14%
Cc1ccccc1-c1noc(-c2cc(-c3ccc(F)cc3)n[nH]2)n1	-17%	.	-11%	4%	-1%	?
CCN(CC)CCNC(=O)c1c(O)c2cc(OC)c(OC)cc2[nH]c1=O	-7%	-119*	3%	-9%	-1%	7%
CCOc1ccc(NC(=O)CCCc2nnc3n(C)c(=O)c4sccc4n23)cc1	-8%	.	-7%	-6%	-2%	-3%
CCOC(=O)c1c(C)oc2c1c(C=NCCO)c(O)c1ccccc12	?	.	7%	13µM*	0%	-5%
Oc1nc(Nc2ccc(Cl)cc2Cl)sc1/C=C1\C=Nc2ccccc21	?	?	0%	8.9µM*	-15%	9%
CCOC(=O)C1CCCN(S(=O)(=O)c2cc(-c3cc(C)no3)ccc2C)C1 (stereo not given)	-26%	.	-6%	-5%	-2%	-6%
CN1CCc2c(sc3c2C(=O)NC(c2ccccc2)N3)C1 (stereo not given)	1%	?	-14%	?	16%	?
Cc1ccc(-c2cc(-c3ccco3)c3c(N)c(C(=O)NN)oc3n2)cc1	?	.	-9%	10µM*	-10%	-2%
O=C1C2C3C=CC(C3)C2C(=O)N1c1ccccc1 (stereo not given)	5%	-15	-16%	1%	-1%	10%
CCOc1cc(N2CCOCC2)c(OCC)cc1NC(=O)c1nc2nccc(C)n2n1	2%	41	1%	-10%	-6%	11%
COc1ccc(CNCc2cccc(Cl)c2)cc1	-3%	72	-12%	3%	-1%	7%
COc1ccc(-n2nnnc2SCC(=O)c2ccc3c(c2)OCCO3)c(OC)c1	-25%	?	-3%	-2%	0%	?
COc1cc(/C=N/NC(=O)c2ccc(F)cc2)ccc1OC(=O)c1ccco1	-16%	?	6%	-21%	-3%	-4%
C/[N+]([O-])=C\c1coc2ccccc2c1=O	-6%	25	6%	-5%	-6%	-5%
Cc1cc(C)c2sc(N(CCN(C)C)C(=O)c3cc(Cl)sc3Cl)nc2c1	-4%	.	10%	-10%	-2%	0%
O=C(Nc1nc2ccc(F)cc2s1)c1nc(S(=O)(=O)Cc2ccccc2F)ncc1Cl	-21%	.	-4%	10µM*	-3%	-11%
CC(=O)c1c(C)[nH]c(C(=O)NC(C)c2ccccc2)c1C (stereo not given)	-9%	.	2%	-8%	2%	-5%
CCCCNC(=S)NCc1ccc2[nH]c(C)cc2c1	?	-115*	-4%	-11%	0%	13%
CCOc1cccc(CNc2ccc(O)cc2)c1OCc1ccccc1Cl	10µM*[quencher]	-5	2%[11.2 µM]	28µM*	1%[11.2 µM]	11µM*
NS(=O)(=O)c1ccc(N=Nc2c(O)ccc3ccccc23)cc1	-26%	.	-13%	1.1µM*	-4%	0%
CCCc1nn(-c2cc(Cl)ccc2OC)c2c1C(=O)CCC2	-19%	-97*	-2%	-13%	-3%	-9%
